An excerpt weighted towards active compounds, which were near 12% of everything screened.
WT yeast gro inh = growth inhibition of WT yeast, mitochondrial fusion screen; mitochondrial fusion phenotypic screen, WT strain; hit rate 2.1% among 190,000; inhibition, % at 10 µM; AID 1362; in the data active = inhibition above about 58%; tested in S. cerevisiae
CHOP inhibitor = blocks CHOP induction under ER stress; CHO-K1 CHOP-promoter luciferase, tunicamycin-induced, 15-18 h; inhibition, % at 10 µM; hit rate 3.8% among 220,000; AID 2732;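 active = compounds that reduced the stress-induced luciferase reporter signal by more than about 70% of percent inhibition, limit read from the data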;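 also: 0% = tunicamycin plus vehicle and 100% = wells without tunicamycin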
Lmaj promast = inhibitors of Leishmania major promastigote growth | AID 1063 | inhibition, % at 10 µM | hit rate 9% among 200,000 | Leishmania major promastigotes, resazurin fluorescence viability; in the data active = inhibition above about 50%;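 also: promastigotes grown with compound for 44 hours at 28 °C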
Arbovirus anti = arbovirus infection inhibition; arbovirus infection cell-based antiviral screen; inhibition, % at 10 µM; hit rate 0.37% among 200,000; AID 1251; in the data active = inhibition above about 30%
L major 1uM = L. major promastigote growth inhibition, 1 uM repeat. inhibition, % at 1 µM. resazurin fluorescence, 48 h. AID 1258. shares compounds with Lmaj promast. hit rate 13% among 1,100;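 active = inhibition above about 50% in both repeat tests, limit read from the data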
CHOP confirm = confirmation of CHOP induction inhibitors; shares compounds with CHOP inhibitor; CHO-CHOP promoter luciferase reporter, tunicamycin-induced, luminescence; inhibition, % at 10 µM; hit rate 45% among 2,100; AID 504437;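 active = mean of three repeat readings of reporter signal inhibition above a set limit, cut at about 70% in these data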;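 also: 0% = tunicamycin plus vehicle and 100% = wells lacking tunicamycin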
An asterisk follows results filed as active; / = not tested or not shown; ! = not confirmed by another sample.

SMILES | WT yeast gro inh | CHOP inhibitor | Lmaj promast | Arbovirus anti | L major 1uM | others
O=C(CCl)Nc1cccc(-c2cnc3ccccc3n2)c1 | 8 | / | 100* | -45 | 77* | CHOP confirm=84*
Nc1nc(SCC(=O)Nc2cc(C(F)(F)F)ccc2N2CCOCC2)n[nH]1 | -6 | -32 | -9 | -3 | /
Oc1[nH]c2ccccc2c1N=Nc1ncnc2c1oc1ccccc12 | / | -35 | / | / | /
CCc1ccc2c(c1)/C(=N/OC)C(=O)N2 | -1 | 10 | 0 | -7 | /
CCCOC(=O)CSC1=C(C#N)C(c2ccccc2Cl)CC(=O)N1 (centres undefined) | 1 | 16 | 100* | 6 | 93*
Cc1cnc(CNC(=O)c2ccc(OC3CCN(C(=O)C4CC4)CC3)cc2)cn1 | 7 | 43 | -6 | 6 | /
O=S(=O)(c1ccccc1)c1ncc(C(F)(F)F)cc1Cl | -33 | -129 | 72* | -30 | 39
CC(C)(C)n1nnnc1CN(Cc1cccnc1)Cc1ccccc1Cl | 0 | -8 | 75* | 8 | 3
O=c1[nH]cc([N+](=O)[O-])cc1Br | 8 | -6 | 61* | 13 | -5
CCOc1ccccc1OCCOCCN1CCN(Cc2ccccc2)CC1 | 11 | 34 | 15 | -4 | /
NC(=O)CC(NC(=O)c1ccccc1)c1ccc(NC2CCCC2)c([N+](=O)[O-])c1 (centres undefined) | / | 29 | / | / | /
O=c1c2ccccc2sn1-c1ccccc1 | 95 | 108* | 100* | -41 | -5 | CHOP confirm=20
CCCCS(=O)(=O)/C=C\C=C/S(=O)(=O)CCCC | 88* | / | 101* | -28 | 94* | CHOP confirm=127*
COc1cc(NC(=O)c2cccc(Br)c2)nc(OC)n1 | 0 | -29 | -3 | -6 | /
Cn1nccc1NS(=O)(=O)c1ccc(NC(=O)C(F)(F)F)cc1 | / | 9 | / | / | /
Cc1ccc(Oc2ccc(-c3nc(N)nc(N)n3)cc2)cc1C | 42 | 89* | 99* | -1 | -15
O=C1c2ccccc2-c2onc3ccc(Oc4ccccc4)c1c23 | 29 | 106* | 100* | -37 | -13 | CHOP confirm=84*
CC1(/[N+]([O-])=C\c2ccccc2F)CCCCC1=O (centres undefined) | / | 5 | / | / | /
CC(/C=N/NC(=O)c1sc(N)nc1C)=C\c1ccccc1 | -9 | -12 | -8 | 14 | /
O=c1ccsn1Cc1ccccc1 | 7 | 36 | 101* | -25 | 32
CCOC(=O)C1(CCc2ccccc2)CCN(C(=O)[C@@H]2C[C@@H](C)NC(=S)N2)CC1 | 1 | 19 | -3 | 1 | /
CN1CCC(N(C)C(=O)COc2ccc(S(=O)(=O)N3CCOCC3)cc2)CC1 | -4 | 9 | 3 | -9 | /
CCOc1ccccc1/C=N/NC(=O)c1cccc(S(=O)(=O)N(CC)CC)c1 | -7 | -7 | -2 | -2 | /
CC(=O)/C=C/n1c(=S)oc2ccccc21 | 5 | 106* | 100* | -44 | 18 | CHOP confirm=116*
O=c1[nH]sc2ccccc12 | 25 | 97* | 67* | -19 | 31 | CHOP confirm=-63
SMILES | WT yeast gro inh | CHOP inhibitor | Lmaj promast | Arbovirus anti | L major 1uM | others
C#CCSc1nsc(SCC#C)c1C#N | 4 | 25 | 94* | 2 | -14
O=C/C(=C\Nc1ccccn1)c1nc2cc(Cl)ccc2o1 | 8 | 6 | 72* | 14 | -1
O=C1CC(c2ccccc2Br)c2cc3c(cc2N1)CCC3 (centres undefined) | -3 | 101* | 100* | -22 | 88* | CHOP confirm=41
CCOC(=O)c1ccc(N2C(=O)CC(C(=O)OC)=C2C)cc1 | -19 | 15 | 86* | 2 | -7
CCOC(=O)c1nc2cc3n(c(C)c-2c1C)C(C)C(CC)=C3C (centres undefined) | / | / | 99* | / | 29
N#Cc1cc(Oc2cccc3cccnc23)c(-n2nnc3ccccc32)cc1C#N | 10 | -3 | 69* | -26 | -10
CSC(=S)NCc1cccnc1 | -12 | -8 | 81* | 6 | 8
O=C(NCc1ccccn1)c1nc(-c2ccc(C(F)(F)F)cc2)no1 | 3 | 11 | -5 | -4 | /
O=C(C[n+]1ccccc1)c1ccc(-c2ccccc2)cc1 | 10 | -3 | 96* | -17 | 7
Cc1ccc(N2C(=O)N(Cc3ccccc3C)c3ccccc3S2(=O)=O)cc1 | 21 | -5 | 16 | -8 | /
Oc1c(C=NCc2ccccc2)sc2ccccc12 | -6 | 26 | 56* | -1 | -9
CC1CC(N(C(=O)C2CC2)c2ccccc2)c2ccccc2N1C(=O)C1CC1 (centres undefined) | 1 | -26 | -2 | -3 | /
CN(C)S(=O)(=O)c1cccc(NC(=S)N(CCC#N)Cc2cccnc2)c1 | 2 | -5 | -3 | 21 | /
O=C(CN1CCC(n2nnc3cc(C(F)(F)F)ccc32)CC1)NCc1cccs1 | 10 | 61 | 79* | -1 | -3
COc1c(/C=N/Nc2ccc([N+](=O)[O-])cc2[N+](=O)[O-])c(C)nn1-c1ccccc1 | 33 | -13 | 1 | -4 | /
OC(CN1C2=NCCN2c2ccccc21)c1ccccc1 (centres undefined) | 7 | -18 | 9 | 19 | /
Cc1cc2c(nc1C)CCCN2C[C@@H](C)O/N=C1/[C@H]2CCn3c(=O)n(-c4ccccc4)c(=O)n3[C@H]2[C@H](O)[C@@H]2O[C@H]12 | -9 | 2 | -1 | -3 | /
CC(=O)Nc1ccc(NC2=Nc3ccccc3N3C2=Nc2c(c(C)nn2-c2ccccc2)C3c2ccccc2)cc1 (centres undefined) | -1 | 106* | 56* | -16 | 5 | CHOP confirm=119*
CS(=O)(=O)N(CC(=O)NC1CCCC1)C1CCCCC1 | 4 | 40 | -4 | -1 | /
CCOC(=O)c1c(NC(=O)c2ccc(S(=O)(=O)N3CCOCC3)cc2)sc2c1CCN(C)C2 | 1 | 17 | 68* | 7 | -16
Cn1cc(Cl)c(/C=C(\C#N)S(=O)(=O)c2ccccc2)n1 | / | -8 | / | / | /
CCCCNC(=S)N1CCn2cccc2C1c1ccccc1 (centres undefined) | 33 | -7 | 33 | -6 | /
O=C(c1cn(-c2ccccc2)nc1-c1ccc(Cl)s1)N1CCOCC1 | 12 | 33 | 64* | -11 | -14
COc1ccc(CN(C(=O)c2cc(=O)c3cc(C)cc(C)c3o2)C2CCS(=O)(=O)C2)cc1 (centres undefined) | / | -8 | / | / | /
c1ccc(CN2CCN(C3=Nc4cccc5cccc3c45)CC2)cc1 | 2 | 15 | 98* | -25 | 46
SMILES | WT yeast gro inh | CHOP inhibitor | Lmaj promast | Arbovirus anti | L major 1uM | others
CCN1CCN(c2cc(SC(C)C)nc(-c3ccc(OC)cc3)n2)CC1 | 95 | -53 | 100* | -14 | 0
Cc1cc2c(cc1C)CSC(c1ccccc1O)SC2 | 44 | 108* | 97* | -44 | -9 | CHOP confirm=111*
O=c1c(Cl)nc2cc(Cl)ccc2n1CCNc1ncc(C(F)(F)F)cc1Cl | 1 | 107* | 101* | -31 | 101* | CHOP confirm=128*
O=C(Cn1cnc2c(nnn2-c2ccccc2)c1=O)N1CCCc2ccccc21 | 7 | -3 | 53* | -3 | -7
C=CCSc1ncc(C#N)c(N)n1 | 3 | 16 | -3 | 1 | /
COc1ccc(CSc2nnnn2-c2ccccc2)cc1 | 36 | 33 | 100* | -1 | -22
CCn1c2ccccc2c2cc(CN3CCN(S(=O)(=O)CC)CC3)ccc21 | 28 | 25 | 28 | 5 | /
